Screen size: about 310,000 compounds; about 18,000 (5.8%) were called active. Roughly 22% stayed inconclusive and do not appear here. Shown is part of a subset that was picked to be rich in actives. Values without a mark were called inactive. The call rests on the fitted dose curve; in most records, active means well fitted inhibition curve with a large enough effect; inconclusive means small, poorly fitted or top-dose-only effect, or another doubt; inactive means no such curve, though single readings can be large or run the other way.
assay: Primary qHTS for delayed death inhibitors of the malarial parasite plastid, 48 hour incubation; conditions: P. falciparum luciferase growth in erythrocytes; series mostly up to 28.7 µM; activity change, negative = inhibition: at the top concentration
In short: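 A one-generation exposure of luciferase-tagged malaria parasites in RPMI 1640/Albumax erythrocyte culture, 37 C and 5% CO2. Inhibition is inferred from decreased luminescence after adding detection reagent.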
On the % scale 0 is the no-effect control and ±100 the full control effect; potency means the concentration at half of the fitted maximal effect.

With `COc1ccc(C(=O)OCC(=O)c2ccc(Cl)s2)c(OC)c1OC` as the molecule, how does the “activity change, negative = inhibition” value read?
Its value is 9.16%.

With `COc1ccc(Nc2ncnc3sc(-c4ccccc4)cc23)c(OC)c1` as the molecule, how does the “activity change, negative = inhibition” value read?
The value was -11%.

For `CCN(CC(=O)Nc1c(F)cccc1F)C(=O)C1CCC1`, which “activity change, negative = inhibition” value is on record?
The value was -7.11%.

For `O=C(CN1C(=O)CC(c2ccccc2)S(=O)(=O)c2ccccc21)NC1CCCC1` (configuration not stated), which “activity change, negative = inhibition” value is on record?
The value was -42%.

Which “activity change, negative = inhibition” value does the source give for `COCCNC(=O)CN(C(=O)CCC(=O)Nc1cc(C)on1)c1ccc(C)cc1C` here?
Its value is -0.34%.

With `COc1cc(C2C(C#N)=C(C)NC3=C2C(=O)CC(C)(C)C3)ccc1O` (configuration not stated) as the molecule, how does the Potency read?
The Potency was 10.4 µM (active).

For `CC(=O)c1ccc(NC(=O)N[C@@H](Cc2ccccc2)C(=O)O)cc1`, which “activity change, negative = inhibition” value is on record?
Its value is -11.8%.

For `Cc1ccc(C(c2nnnn2C(C)(C)C)N2CCc3ccccc3C2)cc1` (configuration not stated), which “activity change, negative = inhibition” value is on record?
The value was 3.97%.

For `CCOC(=O)c1sc(=NC(=O)c2ccc(Br)cc2)n(C)c1C`, which “activity change, negative = inhibition” value is on record?
The value was 40.3%.

For `O=C(/C=C/c1cccc([N+](=O)[O-])c1)N1CCN(Cc2ccccc2)CC1`, which “activity change, negative = inhibition” value is on record?
The value was -22.8%.

Which “activity change, negative = inhibition” value does the source give for `CSc1ccccc1NC(=O)C(C)N1C(=O)c2ccccc2S1(=O)=O` (configuration not stated) here?
The value was 5.38%.

With `COc1cccc(/C(C)=N/Nc2ncc(Cl)cc2Cl)c1` as the molecule, how does the “activity change, negative = inhibition” value read?
Its value is 113%.

With `CC(C)=CCCC1(C)C=Cc2c(ccc3c2[nH]c2cc(O)c(C)cc23)O1` (configuration not stated) as the molecule, how does the Potency read?
The Potency was 9.28 µM (active).

With `COc1cccc(C2=CC(=O)C[C@H](c3ccc(F)cc3)C2)c1OC` as the molecule, how does the “activity change, negative = inhibition” value read?
The value was 0%.

Which “activity change, negative = inhibition” value does the source give for `NC(=O)C1CCCN(CC(=O)N2CCN(c3ccccc3)CC2)C1` (configuration not stated) here?
The value was 21.6%.

With `COc1ccc(Cl)cc1C(=O)NNC(=S)NC1CCCC1` as the molecule, how does the “activity change, negative = inhibition” value read?
Its value is -17.5%.

With `COc1ccc(C2Nc3ccccc3C(=O)N2c2ccc(Cl)cc2)cc1Cn1cc([N+](=O)[O-])cn1` (configuration not stated) as the molecule, how does the “activity change, negative = inhibition” value read?
The value was 4.94%.

Which “activity change, negative = inhibition” value does the source give for `CN(CC(=O)Nc1ccc(Cl)cc1)C(=O)c1ccc(COc2ccccc2)cc1` here?
Its value is 10.9%.

With `O=C(CCCO)N/N=C/c1cc(Br)ccc1O` as the molecule, how does the “activity change, negative = inhibition” value read?
Its value is -7.77%.

With `O=C(CC1C(=O)NCCN1C(=O)c1ccc([N+](=O)[O-])cc1)Nc1cccc(Cl)c1` (configuration not stated) as the molecule, how does the “activity change, negative = inhibition” value read?
The value was 2.97%.

With `COc1ccccc1Nc1nc(N)nc(CSC(=S)N2CCOCC2)n1` as the molecule, how does the “activity change, negative = inhibition” value read?
The value was 21.3%.

With `Nc1cc(N)nc(SCc2cccc(F)c2)n1` as the molecule, how does the “activity change, negative = inhibition” value read?
The value was 59.5%.

Which “activity change, negative = inhibition” value does the source give for `CCN(CC(=O)Nc1ccc(NC(C)=O)cc1)C(=O)C1CC(=O)N(Cc2ccc(C)cc2)C1` (configuration not stated) here?
The value was 3.06%.

Which “activity change, negative = inhibition” value does the source give for `COc1ccc(-c2nn(-c3ccccc3)cc2C(=O)Nc2nc(CC(C)=O)ns2)cc1` here?
The value was -13.6%.

With `COc1ccc(-c2cn(-c3ccc(C)cc3)c(=O)n2CC(=O)Nc2ccc(OC)c(OC)c2)cc1` as the molecule, how does the Potency read?
Its Potency is 14.7 µM (active).

Which Potency does the source give for `CN1c2ccccc2-c2nc3ccccc3n2C1c1ccco1` (configuration not stated) here?
The Potency was 11.7 µM (active).

With `CCc1cccc(NC(=O)COC(=O)C2CCN(c3ccc(C(F)(F)F)cn3)CC2)c1` as the molecule, how does the “activity change, negative = inhibition” value read?
Its value is 52.4%.

For `CC(=O)Nc1ccc(NC(=O)CSC2=NS(=O)(=O)c3ccccc3N2)cc1`, which “activity change, negative = inhibition” value is on record?
Its value is 1.84%.

With `COc1ccc(OC)c(C2C3=C(N=c4s/c(=C\c5cccc(O)c5)c(=O)n42)c2ccccc2CC3)c1` (configuration not stated) as the molecule, how does the Potency read?
Its Potency is 5.86 µM (active).

For `COCC(=O)N1CCCC(C(=O)c2ccc(C(F)(F)F)cc2)C1` (configuration not stated), which “activity change, negative = inhibition” value is on record?
The value was -0.209%.

For `O=C(OC1CCOC1=O)c1cccc(S(=O)(=O)Nc2ccc(F)cc2)c1` (configuration not stated), which “activity change, negative = inhibition” value is on record?
The value was -6.89%.

With `CN(C)CCn1c2c(c(SCC(=O)Nc3ccccc3C(F)(F)F)nc1=O)CCCC2` as the molecule, how does the “activity change, negative = inhibition” value read?
Its value is 5.64%.

For `CCC(=C/c1sc2ccc3ccccc3c2[n+]1C)/C=C1\Sc2ccc3ccccc3c2N1C`, which Potency is on record?
The Potency was 0.928 µM (active).

With `CC(C)(C)C(=O)Cn1c(NCCO)nc2ccccc21` as the molecule, how does the “activity change, negative = inhibition” value read?
The value was 2.22%.

With `COCCCNC(=S)N(CCN(C)C)Cc1cc2cc3c(cc2[nH]c1=O)OCCO3` as the molecule, how does the “activity change, negative = inhibition” value read?
The value was -21.6%.

Which “activity change, negative = inhibition” value does the source give for `Cc1cc(C)n2nc(CNS(=O)(=O)c3c(F)c(F)c(F)c(F)c3F)nc2n1` here?
Its value is 0%.

For `CS(=O)(=O)Nc1ccccc1N=C(c1ccccc1)c1ccccc1`, which “activity change, negative = inhibition” value is on record?
Its value is -17.5%.

For `Cc1ccc(-c2csc(NC(=O)c3cnccn3)n2)cc1C`, which “activity change, negative = inhibition” value is on record?
The value was 20.3%.

Which “activity change, negative = inhibition” value does the source give for `N#Cc1ccc(CN2CCN(CC(=O)Nc3ccccc3C(=O)NC3CC3)CC2)cc1` here?
Its value is -9.94%.

For `CCC(=O)Nc1nc2ccccc2n1Cc1ccccc1C`, which Potency is on record?
Its Potency is 1.47 µM (active).

With `COc1ccc(C(=O)NNC(=O)c2cc(C)[nH]n2)cc1` as the molecule, how does the “activity change, negative = inhibition” value read?
Its value is 37.1%.

Which Potency does the source give for `Cc1cc(C)c(S(=O)(=O)N2CCC(C(=O)OCc3c(C)noc3C)CC2)c(C)c1` here?
Its Potency is 11.7 µM (active).

For `COc1cccc(C(=O)OCc2cc(=O)oc3c(C)c(C)ccc23)c1OC`, which “activity change, negative = inhibition” value is on record?
Its value is 3.93%.

With `Oc1cc2c(cc1CN1CCN(c3ccccc3)CC1)OCO2` as the molecule, how does the “activity change, negative = inhibition” value read?
Its value is -9.2%.

With `O=Cc1cn(Cc2ccc(F)cc2Cl)c2ccccc12` as the molecule, how does the “activity change, negative = inhibition” value read?
The value was -3.11%.

Which “activity change, negative = inhibition” value does the source give for `CCOC(=O)c1cnc(-n2nc(C)cc2C)nc1-n1nc(C)cc1C` here?
The value was 6.57%.

Which “activity change, negative = inhibition” value does the source give for `COc1ccc(Cl)cc1NS(=O)(=O)c1cccc(C(=O)NCC2CCCO2)c1` (configuration not stated) here?
The value was -8.74%.

For `Cc1nnc(N/N=C/c2ccccn2)[nH]c1=O`, which Potency is on record?
Its Potency is 2.33 µM (active).

With `Cc1cccc2[nH]c(CN(C)C(=O)C3CCC(=O)N(CCc4ccccc4)C3)nc12` (configuration not stated) as the molecule, how does the “activity change, negative = inhibition” value read?
The value was -17.7%.

Which Potency does the source give for `N#Cc1c2c(c(N3CCN(CCO)CC3)n3c1nc1ccccc13)CCCC2` here?
Its Potency is 0.828 µM (active).

With `COC(=O)[C@H](Cc1ccccc1)NC(=O)Nc1ccc(OC)cc1` as the molecule, how does the “activity change, negative = inhibition” value read?
The value was -8.2%.

For `COCCNC(=O)CN(Cc1ccco1)C(=O)CCC(=O)Nc1nccs1`, which “activity change, negative = inhibition” value is on record?
The value was 3.14%.

From PubChem BioAssay AID504832 (National Center for Advancing Translational Sciences (NCATS), 2011)
